Calls of active or inactive are those of the source. How the source made its calls: active means hit-call score of the fitted dose curve at least 0.9, where 1 is the maximum; inactive means score below 0.9.

The nature of this experiment: ATG_E_Box_CIS: Attagene CIS-FACTORIAL HepG2 Assay for human Enhancer Box (E-box) (AID 2282936). The following applies: HepG2 E-box cis-reporter transcription, actives raise or lower the signal. As to the method: ATG_CIS is a cell-based, multiplexed-readout assay that uses HepG2, a human liver cell line, with measurements taken at 24 hours after chemical dosing in a 24-well plate.ATG_E_Box_CIS is one of 52 assay component(s) measured or calculated from the ATG_CIS assay. It is designed to make measurements of mRNA induction, a form of inducible reporter, as detected with fluorescence intensity signals by Reverse transcription polymerase chain reaction (RT-PCR) and Capillary electrophoresis technology.Data from the assay component ATG_E_Box_CIS was analyzed into 1 assay endpoint. This assay endpoint, ATG_E_Box_CIS, was analyzed with bidirectional fitting relative to DMSO as the negative control and baseline of activity. Using a type of inducible reporter, measures of mRNA for gain or loss-of-signal activity can be used to understand the reporter gene at the transcription factor-level as they relate to the gene USF1. Furthermore, this assay endpoint can be referred to as a primary readout, because this assay has produced multiple assay endpoints where this one serves a reporter gene function. To generalize the intended target to other relatable targets, this assay endpoint is annotated to the dna binding intended target family, where the subfamily is basic helix-loop-helix protein.
Human liver HepG2 cells are transiently transfected with multiple reporter transcription units (MRTUs) in 6-well plates using FuGene 6 reagent (Roche; 3 ml FuGene/1 mg DNA). The MRTU constructs are regulated by a cis-regulating element (promoter). […] A major difference between the CIS and TRANS system is that in CIS activities of endogenous TFs are measured, whereas the TRANS assay evaluates changes in activities of exogenous, chimeric NR-Gal4 proteins. […] At the end of 24 hour incubation, total RNA was isolated using TriZol reagent (Invitrogen). The isolated RNA is then reverse-transcribed using oligo(dT) primer and Mo-MLV reverse transcriptase (Invitrogen) with DNAse I (Ambion) treatment for 30 min. The one-tenth of the produced cDNA was amplified by PCR using Taq DNA polymerase (Invitrogen) and two reporter sequence-specific primers. The PCR products were fluorescently labeled by primer extension with 6-arboxyfluorescein (6-FAM) 5'-labeled reporter sequence-specific primer (2 min at 95 C, 20 s at 68 C and 10 min at 72 C) and these products were digested with 5U of HpaI (New England Biolabs) for 2h at 37 C. The fragments were purified using Qiaquick PCR columns (Qiagen), analyzed on an ABI 3130xL genetic analyzer (Applied Biosystems) with peak positions identified by using a set of X-rhodamine (ROX)-labeled MapMarker1000 molecular weight standards (BioVentures). The raw capillary electrophoresis data was processed using Attagraph software (Attagene).
On to `O=S(=O)(O)c1ccc2cc(O)c(S(=O)(=O)O)cc2c1`, for which the outcome was inactive.
With `C=CC(=O)OCCC(=O)O`, the result was inactive.
Turning to `C1CN(SSN2CCOCC2)CCO1`, the outcome was inactive.
Same read-out and setting: the result for `C=CC(C)(CCC=C(C)C)OC(=O)C(C)C` (stereo not given) reads “inactive”; that for `CCCCNc1ccc(NCCCC)c2c1C(=O)c1ccccc1C2=O`, “inactive”; that for `Oc1ccc(Cl)cc1Cc1cc(Cl)ccc1O`, “inactive”.
As for `CO[Si](OC)(OC)c1ccccc1`, the outcome was inactive.
Still for that read-out and setting: the result for `Clc1nc2ccccc2s1` reads “inactive”; that for `N[C@H]1C(O)O[C@H](CO)[C@H](O)[C@@H]1O` (stereo not given in full), “inactive”.
The same measure, in the same setting: the result for `CCO[Si](C)(OCC)OCC` reads “inactive”; that for `O=C(O)CC(C(=O)O)C(CC(=O)O)C(=O)O` (stereo not given), “inactive”.
Turning to `C=CCOc1c(Br)cc(Br)cc1Br`, the result was inactive.
In the case of `CCCCCCCCCCCSCC(=O)O`, the AC50 is 100 µM (active).
As for `Cn1c([N+](=O)[O-])cnc1COC(N)=O`, the outcome was inactive.
Same read-out and setting: next, `O=CC1CC1`: “inactive”; `COc1ccc(-c2coc3cc(O)ccc3c2=O)cc1`: “inactive”.
For `CC(CC=O)c1ccccc1` (stereo not given), the result was inactive.
On the same count and under the same terms, next, `O=C(O)C(c1ccc(Cl)cc1)c1ccc(Cl)cc1`: “inactive”.
With `CC(=O)Oc1ccc(C(C)=O)cc1`, the outcome was inactive.
With `COC(=O)c1cc(Cl)ccc1[N+](=O)[O-]`, the outcome was inactive.
The same measure, in the same setting: the result for `O=C1CCCN1CCO` reads “inactive”; that for `CCO[Si](CCCN=C=O)(OCC)OCC`, “inactive”.
Same read-out and setting: the result for `O=C1OC(=O)c2cc(Oc3ccc4c(c3)C(=O)OC4=O)ccc21` reads “inactive”; that for `Cc1ccc(C(C)(C)C)cc1`, “inactive”; that for `CCCCCC(C)O` (stereo not given), “inactive”.
On the same count and under the same terms, next, `O=C(Nc1ccccc1SSc1ccccc1NC(=O)c1ccccc1)c1ccccc1`: “inactive”; `COC(=O)/C=C\C(=O)O`: “inactive”.
On to `O=C1c2cccc(O)c2C(=O)c2c(O)cc(CO)cc21`, for which the AC50 is 2.41 µM (active).
Turning to `CC(C)c1ccc(C#N)cc1`, the result was inactive.
For `CCC(C)OC(=O)c1ccc(O)cc1` (stereo not given), the outcome was inactive.
As for `c1ccc(-c2ccccn2)nc1`, the AC50 was 61.2 µM (active).
As for `CC(C)c1ccc2c(c1)CC[C@H]1[C@](C)(CN)CCC[C@]21C`, the outcome was inactive.
On to `CCN(Cc1cccc(S(=O)(=O)O)c1)c1ccc(C(=C2C=CC(=[N+](CC)Cc3cccc(S(=O)(=O)[O-])c3)C=C2)c2ccccc2)cc1`, for which the outcome was inactive.
For `C=C(C)C(=O)OCC(C)C`, the outcome was inactive.
Regarding `CCCCCCCCCCCCCCCC[n+]1ccccc1`, the result was inactive.
With `CC(=O)c1ccc2c(c1)CCCC2`, the outcome was inactive.
Consider `CCOC(=O)N1CCC(=C2c3ccc(Cl)cc3CCc3cccnc32)CC1`, for which the outcome was inactive.
Still for that read-out and setting: the result for `CC(C)c1ccc2cc(C(C)C)ccc2c1` reads “inactive”; that for `CC(C)(C)c1ccc(OC(=O)c2ccccc2O)cc1`, “inactive”.
On to `O=S(=O)(Oc1ccc(Cl)cc1Cl)c1ccccc1`, for which the result was inactive.
